TDP1 cell CPT = DT40-hTDP1 cell growth loss with CPT. chicken DT40 Tdp1-/-;hTDP1 cells + 20 nM CPT, ATP luminescence, 48 h. Potency, µM (highest dose often 46.2 µM), for the others: top-dose activity change, negative = growth inhibition, actives largely listed as inhibitors. 420,000 compounds, 12% hits; further: potency means the concentration at half of the fitted maximal effect; nearly all actives have a fitted effect of over 55% in size
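Chicken DT40 Tdp1-/- cells stably complemented with human TDP1 were seeded at 400 cells/well in medium containing 20 nM camptothecin, exposed to pin-transferred compounds, and grown at 37 °C for at least 48 hr. Viability was read as ATP luminescence.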
HT1080 IDH1KD tx = toxicity to HT-1080 IDH1 knockdown cells (counter line); AID 686971; 360,000 compounds, 2% hits; Potency, µM (doses to about 46.1 µM), for inactives: top-dose activity, negative = toxicity, actives largely listed as cytotoxic; HT-1080 IDH1 knockdown viability, ATP luminescence, 48 h;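 further: potency means the concentration at half of the fitted maximal effect; 0% = DMSO wells and -100% = cell-free medium wells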
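After a 2 h attachment period, IDH1KD HT-1080 cells took pin-transferred compound for 48 h at 37 °C; ATP-based luminescence after 10 min room-temperature reagent incubation reported viability.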
TDP1 cell noCPT = qHTS for Inhibitors of human tyrosyl-DNA phosphodiesterase 1 (TDP1): qHTS in cells in absence of CPT; 420,000 compounds, 15% hits; Potency, µM (series often up to 46.2 µM), without a hit: at the highest dose activity change, negative = growth inhibition, hits mostly inhibitors; DT40 Tdp1-/- hTDP1 cells, no CPT, ATP luminescence, 48 h; AID 686978, 2013; further: potency means the concentration at half of the fitted maximal effect; nearly all actives have a fitted effect of over 55% in size
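Seeded 400 DT40-hTDP1 cells/well (vehicle DMSO, no 20 nM CPT); pinned compounds; ≥48 hr at 37 °C; CellTiter-Glo luminescence as viability measure.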
IL1B secr inh = blocks inflammasome-driven IL-1 beta release | THP-1 LPS/ATP IL-1B secretion, AlphaLISA, 16 h; stronger effect = lower value | activity change, % at 57.5 µM | 360,000 compounds, 4.7% hits | AID 743279; in the data active means activity change below about -50%; inconclusive means mostly about -30% to -49%
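Secreted IL-1B measured by AlphaLISA bead assay after 16 h compound exposure of THP-1 cells; compounds (final up to 57.5 uM) added 1 h before LPS (250 ng/mL) and ATP (1.25 mM) stimulation; lower signal means less secretion.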
HT1080NT lethal = kills 2HG-producing HT-1080-NT fibrosarcoma cells; HT-1080-NT fibrosarcoma viability, CellTiter-Glo ATP luminescence, 48 h; Potency, µM (highest dose often 46.1 µM), for inactives: at the highest dose activity, negative = less viability, most hits filed as cytotoxic; 360,000 compounds, 1.6% hits; AID 686970;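 further: NT is the 2HG producing partner of a matched IDH1 knockdown line; potency means the concentration at half of the fitted maximal effect; 0% = DMSO-treated cells and -100% = media-only wells without cells; nearly all actives have a fitted effect of over 55% in size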
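Toxicity toward the 2HG-producing NT line was scored as %Activity, normalised to DMSO and no-cell wells, from CellTiter-Glo luminescence after 48 hours' treatment.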
ELG1 repair inh = blocks ELG1-dependent DNA repair in HEK293T cells. HEK293T ELG1-luciferase reporter, luminescence, 16 h; DNA damage induced by 5-fluorouridine. Potency, µM (series often up to 46.1 µM), without a hit: at the top dose activity change, negative = inhibition, actives largely listed as inhibitors. 330,000 compounds, 2.3% hits; further: potency means the concentration at half of the fitted maximal effect; nearly all actives have a fitted effect of over 55% in size
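5-Fluorouridine DNA damage + compound/DMSO, 2,000 cells/well, 16 h, 37 °C/5% CO2. ONE-Glo, 30 min RT, luminescence. Readout = decrease in reporter signal.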
Starred values were filed as active, the others as inactive; ? = inconclusive; · = no result given. Rows were chosen to be rich in hits. Some 19% of all compounds tested hit in one or more screens of this group. Unless noted, the call rests on the fitted dose curve; in most records, active means well fitted curve in the direction sought with a large enough effect; inconclusive means small, poorly fitted or top-dose-only effect, or another doubt; inactive means no such curve, though single readings can be large; an effect the other way counts as inactive or inconclusive. Unless noted, on the % scale 0 is the no-effect control and ±100 the full control effect.

SMILES | TDP1 cell CPT | HT1080 IDH1KD tx | TDP1 cell noCPT | IL1B secr inh | HT1080NT lethal | ELG1 repair inh
C#CC1(NC(=S)Nc2cccc(OC)c2)CCCCC1 | 1% | -24% | -6% | 15 | -1% | ·
O=C(Nc1cc(C(F)(F)F)ccc1F)C1Cc2c(-c3ccccc3Oc3ccccc3)ccnc2O1 (stereo unspecified) | ? | ? | 18µM* | -1 | ? | ·
C=CCn1c(-c2cccs2)nc2ccccc21 | -23% | -2% | 21µM* | -20 | 2% | 26%
Cc1ccc(N2CC(NC(=O)C3CCCCC3)CC2=O)cc1 (stereo unspecified) | -3% | · | 1% | · | · | ·
CCn1cc(C(=O)NCCN(C)C)c(=O)c2cc(F)c(N3CCN(C)CC3)cc21 | 6% | -6% | -27% | ? | 1% | 7%
CCn1c(=O)c(C(=O)Nc2ncccc2C)c(O)c2ccccc21 | 2.3µM* | -30% | 2.6µM* | 7 | -8% | -26%
CCC(C)C(=O)Nc1nc(C)c(-c2csc(Nc3cc(Cl)ccc3OC)n2)s1 (stereo unspecified) | 15µM* | -10% | 10µM* | 7 | -3% | ?
Cc1ccc(-c2nc(-c3cccnc3)sc2CC(=O)Nc2ccc3nc(C)sc3c2)cc1 | -40% | 1% | ? | 1 | 14% | 18µM*
C=CC1CN(C(=O)OCC(Cl)(Cl)Cl)C2CC3c4ccc(OC)cc4NC3C3CC1C2CO3 (stereo unspecified) | ? | -21% | 18µM* | -10 | -21% | ·
O=C(COc1ccc([N+](=O)[O-])cc1)Nc1ccc(CN2CCOCC2)cc1 | ? | 0% | 21µM* | 11 | 0% | ?
CC(C)n1c(=O)c2ccccc2n1Cc1cn(Cc2cccnc2)nn1 | 1% | 1% | -1% | 22 | 24% | ·
CC(=O)Nc1cccc(-c2ccnc3c2CC(C)(C(=O)Nc2ccc(C(C)C)cc2)O3)c1 (stereo unspecified) | ? | ? | ? | -60* | ? | ·
COC(=O)N1CCC2(CCN(C(=O)NC(C)C)CC2)CC1 | 13% | · | -4% | · | · | ·
CN(C)S(=O)(=O)c1ccc(Nc2nc(C3CC3)nc3c2nnn3Cc2ccccc2Cl)cc1 | 9.2µM* | 5.8µM* | 8.2µM* | -10 | ? | ?
CCC(C)NC(=O)Cn1c(=O)n(Cc2ccc(C(=O)NCCCOC)cc2)c(=O)c2ccccc21 (stereo unspecified) | -17% | · | -8% | · | · | ·
CC(C)CNC(=O)c1cc([N+](=O)[O-])ccc1N1CCOCC1 | 0% | -10% | -15% | 0 | 0% | 0%
C=CCC[C@@H](Cc1ccc(F)cc1)C(=O)OC[C@@H](C)NC(=O)[C@@H](CC=C)CC(=O)N[C@H](CO)Cc1ccccc1 | 15µM* | -19% | ? | ? | -13% | ?
CCOC(=O)c1ccc(-c2ccc(/C=C(\C#N)c3nc4ccc(C)cc4[nH]3)o2)cc1 | 23µM* | · | 2.6µM* | · | · | ·
CCOC(=O)C1(C)CCCN(C(=O)c2cc(OC)c(OC)c(OC)c2)C1 (stereo unspecified) | 6% | 8% | -8% | 10 | 5% | ·
COc1cc(Cl)c(C)cc1NC(=O)CSc1sc2c(O)cc(=O)[nH]c2c1C#N | -14% | -1% | 0% | 41 | 0% | 14%
CCOC(=O)Cc1csc(NC(=O)CCc2ccc(S(=O)(=O)N3CCOCC3)cc2)n1 | ? | 9% | ? | 15 | 7% | 12µM*
CC(C)C(=O)Nc1ccc(-c2nnc(-c3ccccc3)o2)cc1 | -12% | 15% | ? | -4 | 20% | ?
Cc1cn([C@H]2C[C@H](O)[C@@H](CNCc3ccccc3OCCCN3CCOCC3)O2)c(=O)[nH]c1=O | 8% | 2% | 8% | ? | -5% | ·
O=C(Cc1ccccc1F)Nc1nc(-c2ccc(F)c(F)c2)cs1 | 5.2µM* | ? | 2.1µM* | -90* | ? | -4%
COc1ccc(CCNc2ncnc3c2cnn3-c2cccc(Cl)c2)cc1 | ? | · | 26µM* | · | · | ·
SMILES | TDP1 cell CPT | HT1080 IDH1KD tx | TDP1 cell noCPT | IL1B secr inh | HT1080NT lethal | ELG1 repair inh
Cc1ccc(-c2cccc(C(=O)NCCc3ccccc3)n2)c2ccccc12 | 26µM* | -17% | 16µM* | -14 | -26% | 16%
O=NNc1nc2ccccc2n1Cc1ccccc1 | 4.6µM* | ? | 2.3µM* | 201 | ? | ?
CCOC(=O)[C@]12CCCC=C1N(Cc1ccccc1)C(=O)[C@H](CC(=O)N1CCOCC1)C2 | 12% | 2% | 7% | 10 | 13% | ·
COc1ccc(/C=C/C(=O)OCC(=O)c2c(N)n(C)c(=O)n(C)c2=O)cc1 | -20% | -4% | -24% | 13 | 7% | -1%
C[C@H]1CCC/C=C/[C@@H]2C[C@H](O)C[C@H]2[C@H](O)[C@H](S(=O)c2ccc(O)cc2)CC(=O)O1 (stereo partly specified) | 0.58µM* | 0.15µM* | 0.73µM* | ? | ? | ·
CCCCNc1ccc(-c2nc(-c3ccccn3)no2)cc1[N+](=O)[O-] | -11% | · | -10% | · | · | ·
COc1ccc(-c2cc(C(=O)NC3CCCC3)c3ccccc3n2)cc1OC | ? | -9% | 15µM* | 20 | -4% | ·
O=S1(=O)CCN(C(CCO)c2cccc(C(F)(F)F)c2)CC1 (stereo unspecified) | 9% | 12% | -1% | 6 | 3% | 10%
Cc1cccc(-n2ncc3c(Nc4c(C)cc(C)cc4C)ncnc32)c1 | 3.3µM* | · | 4.6µM* | · | · | ·
Cc1cc(N2CCOCC2)n2ncc(-c3ccc(Cl)cc3)c2n1 | 1% | 9% | -16% | 15 | 24% | ?
CCOC(=O)c1cccc(NC(=O)/C=C/c2cccc([N+](=O)[O-])c2)c1 | ? | 19% | ? | -10 | 17% | -23%
CC1(c2ccc(Cl)cc2Cl)NC(=O)N(CC(=O)NCCC2=CCCCC2)C1=O (stereo unspecified) | ? | 1% | ? | ? | 1% | ·
CCOC(=O)[C@]12CCCC=C1N(CCC1=CCCCC1)C(=O)[C@H](CC(=O)NCc1cccs1)C2 | ? | -19% | 21µM* | -3 | -5% | ·
CCN(CC(=O)Nc1c(F)cccc1F)C(=O)c1ccc(NC(=O)CC2SC(N3CCCC3)=NC2=O)cc1 (stereo unspecified) | 4% | 4% | -18% | 7 | 4% | ?
